# From PubChem BioAssay AID1159580 (chemical genetic matrix, 2015)
# “And” between values parts separate entries of the source, which are not always exact repeats. Identical values can stand only once. About 2,000 (36%) of roughly 5,500 compounds were called active. Roughly 18% stayed inconclusive and do not appear here. This is one part of the list. A number with no mark means an inactive call. No stated cut-off is given here; in the data, active means normalized growth mostly below about 0.91 (no sharp cut-off); inconclusive means no clear call, values can overlap the other calls; inactive means mostly above about 0.92.
# Assay: chemical genetic growth profiling, strain panel (AID 1159580);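 further: tested at 20 µM; growth read once vehicle control cultures reached saturation at 30 °C; 1 = growth at the plate median or of vehicle wells; lower values mean less growth of the strain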
# Conditions: S. cerevisiae deletion strains, growth OD
# [1] = locus YDL101C, strain DUN1, hits give low values
# [2] = locus YHR030C, strain SLT2, hits give low values
# [3] = locus YHR079C, strain IRE1, hits give low values
# [4] = locus YJL095W, strain BCK1, hits give low values
# [5] = locus YJR066W, strain TOR1, hits give low values
# [6] = locus YLR113W, strain HOG1, hits give low values
# [7] = locus YNL183C, strain NPR1, hits give low values
# [8] = locus YOR061W, strain CKA2, hits give low values
# [9] = locus YOR231W, strain MKK1, hits give low values
# [10] = locus YPL256C, strain CLN2, hits give low values
compound,measurement,setting,value
COc1cc(OC)cc(/C(N)=N\O)c1,normalized growth,"locus YAR019C, strain CDC15, hits give low values",0.981
same,normalized growth,"locus YBL105C, strain PKC1, hits give low values",0.99
same,normalized growth,"locus YBR135W, strain CKS1, hits give low values",0.986
same,normalized growth,"locus YBR136W, strain MEC1, hits give low values",0.975
same,normalized growth,"locus YBR160W, strain CDC28, hits give low values",0.993
same,normalized growth,"locus YDL017W, strain CDC7, hits give low values",0.989
same,normalized growth,"locus YDL028C, strain MPS1, hits give low values",0.982
same,normalized growth,[1],0.992
same,normalized growth,"locus YDL108W, strain KIN28, hits give low values",0.982
same,normalized growth,"locus YDL132W, strain cdc53, hits give low values",0.997
same,normalized growth,"locus YDL214C, strain PRR2, hits give low values",0.956
same,normalized growth,"locus YDR052C, strain DBF4, hits give low values",0.991
same,normalized growth,"locus YDR054C, strain cdc34, hits give low values",0.992
same,normalized growth,"locus YDR226W, strain ADK1, hits give low values",0.994
same,normalized growth,"locus YDR477W, strain SNF1, hits give low values",0.958
same,normalized growth,"locus YER123W, strain YCK3, hits give low values",0.927
same,normalized growth,"locus YER133W, strain GLC7, hits give low values",0.971
same,normalized growth,"locus YFL009W, strain cdc4, hits give low values",0.991
same,normalized growth,"locus YFL029C, strain CAK1, hits give low values",0.975
same,normalized growth,"locus YFR003C, strain YPI1, hits give low values",0.99
same,normalized growth,"locus YFR019W, strain FAB1, hits give low values",0.961
same,normalized growth,"locus YFR028C, strain CDC14, hits give low values",0.994
same,normalized growth,"locus YGR040W, strain KSS1, hits give low values",0.959
same,normalized growth,"locus YGR052W, strain FMP48, hits give low values",1.02
same,normalized growth,"locus YGR092W, strain DBF2, hits give low values",0.943
same,normalized growth,[2],0.874
same,normalized growth,[3],0.909
same,normalized growth,"locus YHR082C, strain KSP1, hits give low values",0.994
same,normalized growth,"locus YHR205W, strain SCH9, hits give low values",0.891
same,normalized growth,"locus YIL147C, strain SLN1, hits give low values",0.963
same,normalized growth,[4],0.875
same,normalized growth,"locus YJL128C, strain PBS2, hits give low values",0.967
same,normalized growth,"locus YJL157C, strain FAR1, hits give low values",0.983
same,normalized growth,"locus YJR016C, strain ILV3, hits give low values",0.997
same,normalized growth,"locus YJR066W, strain TOR1 (second series), hits give low values",0.929
same,normalized growth,[5],0.966
same,normalized growth,"locus YKL048C, strain ELM1, hits give low values",0.962
same,normalized growth,"locus YKL067W, strain YNK1, hits give low values",0.961
same,normalized growth,"locus YKL101W, strain HSL1, hits give low values",0.925
same,normalized growth,"locus YKL193C, strain SDS22, hits give low values",0.992
same,normalized growth,"locus YKL203C, strain TOR2, hits give low values",1.01
same,normalized growth,[6],0.847 (active)
same,normalized growth,"locus YLR133W, strain CKI1, hits give low values",0.958
same,normalized growth,"locus YLR403W, strain SFP1, hits give low values",0.937
same,normalized growth,"locus YML070W, strain DAK1, hits give low values",0.943
same,normalized growth,"locus YMR001C, strain CDC5, hits give low values",0.991
same,normalized growth,"locus YMR205C, strain PFK2 (second series), hits give low values",0.963
same,normalized growth,"locus YMR277W, strain FCP1, hits give low values",0.997
same,normalized growth,"locus YNL006W, strain LST8, hits give low values",0.993
same,normalized growth,"locus YNL020C, strain ARK1, hits give low values",0.959
same,normalized growth,"locus YNL161W, strain CBK1, hits give low values",0.988
same,normalized growth,[7],0.95
same,normalized growth,"locus YNL207W, strain RIO2, hits give low values",0.988
same,normalized growth,"locus YNL222W, strain SSU72, hits give low values",0.991
same,normalized growth,"locus YNL307C, strain MCK1 (second series), hits give low values",0.951
same,normalized growth,"locus YOL078W, strain AVO1, hits give low values",0.991
same,normalized growth,"locus YOL136C, strain PFK27, hits give low values",0.955
same,normalized growth,[8],0.925
same,normalized growth,"locus YOR119C, strain RIO1, hits give low values",0.983
same,normalized growth,[9],0.904
same,normalized growth,"locus YOR329C, strain SCD5, hits give low values",0.987
same,normalized growth,"locus YPL031C, strain PHO85, hits give low values",0.958
same,normalized growth,"locus YPL153C, strain RAD53, hits give low values",0.943
same,normalized growth,"locus YPL204W, strain HRR25, hits give low values",0.973
same,normalized growth,"locus YPL209C, strain IPL1, hits give low values",0.988
same,normalized growth,[10],0.891
same,normalized growth,"locus YPR025C, strain CCL1, hits give low values",0.986
same,normalized growth,"locus YPR106W, strain ISR1, hits give low values",0.988
same,normalized growth,"locus YPR111W, strain DBF20, hits give low values",0.986
same,normalized growth,"strain NNK1, hits give low values",0.992
same,normalized growth,"strain TSCII, hits give low values",0.996
COc1cc(OC)c(-c2c(OC)cc(OC)cc2OC)c(OC)c1,normalized growth,"locus YBR021W, strain FUR4, hits give low values",1.05
same,normalized growth,"locus YBR229C, strain ROT2, hits give low values",1.01
same,normalized growth,"locus YCL029C, strain bik1, hits give low values",0.997
same,normalized growth,"locus YDL035C, strain GPR1, hits give low values",1.02
same,normalized growth,"locus YDL074C, strain BRE1, hits give low values",1.06
same,normalized growth,[1],1.03
same,normalized growth,"locus YDL185W, strain tfp1, hits give low values",1.03
same,normalized growth,"locus YDL192W, strain arf1, hits give low values",1.04
same,normalized growth,"locus YDR101C, strain arx1, hits give low values",1.02
same,normalized growth,"locus YDR162C, strain NBP2, hits give low values",1.04
same,normalized growth,"locus YDR318W, strain mcm21, hits give low values",1.03
same,normalized growth,"locus YDR388W, hits give low values",1.01
same,normalized growth,"locus YDR502C, strain sam2, hits give low values",1.05
same,normalized growth,"locus YEL061C, strain CIN8, hits give low values",1.01
same,normalized growth,"locus YER110C, hits give low values",1.02
same,normalized growth,"locus YER155C, strain BEM2, hits give low values",1.01
same,normalized growth,"locus YER167W, strain BCK2, hits give low values",1.01
same,normalized growth,"locus YGL078C, strain dbp3, hits give low values",1.05
same,normalized growth,"locus YGL086W, strain mad1, hits give low values",1.04
same,normalized growth,"locus YGL248W, strain PDE1, hits give low values",1.03
same,normalized growth,"locus YGR078C, strain PAC10, hits give low values",1.06
same,normalized growth,"locus YGR135W, strain pre9, hits give low values",1.07
same,normalized growth,"locus YGR252W, strain gcn5, hits give low values",1.05
same,normalized growth,[2],0.998
same,normalized growth,"locus YHR079C, strain IRE1 (second series), hits give low values",1.02
same,normalized growth,[3],0.998
same,normalized growth,"locus YHR094C, strain hxt1, hits give low values",1.03
same,normalized growth,"locus YHR129C, strain ARP1, hits give low values",1.01
same,normalized growth,"locus YHR200W, strain rpn10, hits give low values",1.03
same,normalized growth,"locus YIL066C, strain RNR3, hits give low values",1.02
same,normalized growth,"locus YIL073C, strain SPO22, hits give low values",1.1
same,normalized growth,"locus YIL125W, strain kgd1, hits give low values",1.01
same,normalized growth,"locus YIR030C, strain dcg1, hits give low values",1.02
same,normalized growth,[4],1.09 and 0.999
same,normalized growth,"locus YJL134W, strain LCB3, hits give low values",1.01
same,normalized growth,"locus YJL168C, strain set2, hits give low values",1.02
same,normalized growth,"locus YJL187C, strain SWE1 (second series), hits give low values",1.06
same,normalized growth,[5],0.953
same,normalized growth,"locus YJR075W, strain HOC1, hits give low values",1.04
same,normalized growth,"locus YKL009W, strain mrt4, hits give low values",1.06
same,normalized growth,"locus YKL068W, hits give low values",0.993
same,normalized growth,"locus YKL085W, strain MDH1 (second series), hits give low values",1.01
same,normalized growth,"locus YKL085W, strain MDH1, hits give low values",1.01
same,normalized growth,"locus YKL190W, strain CNB1, hits give low values",1.02
same,normalized growth,"locus YKR001C, strain vps1, hits give low values",1.05
same,normalized growth,"locus YLR039C, strain RIC1, hits give low values",1.07
same,normalized growth,"locus YLR058C, strain SHM2, hits give low values",1.04
same,normalized growth,"locus YLR102C, strain apc9, hits give low values",1.01
same,normalized growth,[6],1
same,normalized growth,"locus YLR262C, strain YPT6, hits give low values",1.09
same,normalized growth,"locus YLR268W, strain sec22, hits give low values",1.02
same,normalized growth,"locus YLR371W, strain rom2, hits give low values",1.02
same,normalized growth,"locus YLR418C, strain cdc73, hits give low values",1.13
same,normalized growth,"locus YML016C, strain PPZ1, hits give low values",1.02
same,normalized growth,"locus YML032C, strain rad52, hits give low values",1.04
same,normalized growth,"locus YML124C, strain tub3, hits give low values",1.02
same,normalized growth,"locus YMR078C, strain ctf18, hits give low values",1.02
same,normalized growth,"locus YMR223W, strain ubp8, hits give low values",1.04
same,normalized growth,"locus YMR307W, strain GAS1, hits give low values",1.07
same,normalized growth,"locus YNL067W, strain RPL9B, hits give low values",1.05
same,normalized growth,[7],0.948
same,normalized growth,"locus YNL233W, strain BNI4, hits give low values",1.07
same,normalized growth,"locus YNL250W, strain rad50, hits give low values",1.06
same,normalized growth,"locus YNL271C, strain bni1, hits give low values",1.02
same,normalized growth,"locus YNL298W, strain CLA4, hits give low values",1.03
same,normalized growth,"locus YNL307C, strain MCK1, hits give low values",1.03
same,normalized growth,"locus YNR052C, strain pop2, hits give low values",1.04
same,normalized growth,"locus YOL006C, strain TOP1, hits give low values",1.15
same,normalized growth,"locus YOL012C, strain htz1",0.971
same,normalized growth,"locus YOL147C, strain pex11, hits give low values",1.03
same,normalized growth,[8],1.02
same,normalized growth,"locus YOR069W, strain VPS5, hits give low values",1.01
same,normalized growth,"locus YOR136W, strain idh2, hits give low values",1.03
same,normalized growth,"locus YOR144C, strain elg1, hits give low values",1.02
same,normalized growth,"locus YOR184W, strain ser1, hits give low values",1.04
same,normalized growth,[9],0.976
same,normalized growth,"locus YOR316C, strain cot1, hits give low values",1.03
same,normalized growth,[10],0.997
same,normalized growth,"locus YPR119W, strain clb2, hits give low values",1.01
same,normalized growth,"locus YPR141C, strain kar3, hits give low values",1.02
same,normalized growth,"locus YPR163C, strain tif3, hits give low values",1.03
same,normalized growth,"locus YPR167C, strain met16, hits give low values",1.03
same,normalized growth,"strain wtn01, hits give low values",1.03
